High-throughput results from PubChem BioAssay.
BoNT-A LC inh2 = BoNT/A light chain protease inhibitors, primary screen, biochemical, flow cytometry, MLPCN library | 0.17% of 360,000 active | Botulinum neurotoxin type A light chain protease (Clostridium botulinum A str. ATCC 3502) | inhibition, % at 10 µM | multiplex microsphere protease substrate cleavage
Anthrax LF inh2 = Bacillus anthracis LF protease inhibitors, primary screen, biochemical, multiplex microsphere, MLPCN library | Lethal factor (Bacillus anthracis), P15917 | multiplex microsphere protease cleavage assay | inhibition, % at 10 µM | 0.12% of 360,000 active | AID 588501, 2011
3CLpro inhibitor = SARS-CoV 3CLpro protease inhibitors, primary screen, biochemical, quenched FRET. 0.14% of 290,000 active. inhibition, % at 6 µM. Replicase polyprotein 1ab (Severe acute respiratory syndrome coronavirus), P0C6X7. recombinant SARS-CoV 3CLpro, quenched FRET peptide cleavage. AID 1706, 2009; in the data active = inhibition above about 12%
BoNT F protease = BoNT/F light chain protease inhibitors, primary screen, biochemical, flow cytometry, MLPCN library; Botulinum neurotoxin type F light chain protease (Clostridium botulinum); inhibition, % at 10 µM; 0.22% of 360,000 active; Multiplex microsphere protease cleavage assay; in the data active = inhibition above about 35%, passing the limit was not always enough; inconclusive = no clear call, values can overlap the other calls
Bead autofluor = flagged as autofluorescent in microsphere protease counterscreen | compound autofluorescence counterscreen, microsphere flow cytometry; hits give high values | fluorescence intensity (test concentration not listed) | 3.1% of 360,000 active; in the data active = fluorescence intensity above about 16000; inconclusive = no clear call, values can overlap the other calls
CCHFV vOTU inh = CCHFV vOTU protease inhibitors, primary screen, biochemical, Pep-AMC substrate, fluorescence; Crimean-Congo hemorrhagic fever virus L polyprotein viral ovarian tumor (vOTU) protease …; inhibition, % at 11.5 µM; 0.55% of 370,000 active; in the data active = inhibition above about 30%
Each line names hits and unclear results; the compound was inactive in the other large screens. Sampled rows, rich in hits. Any-hit rate of the full collection: about 3.9%. Cut-off read from the data, not from the text of the source, unless noted: active = inhibition above about 30%; inconclusive = no clear call, values can overlap the other calls; inactive = below that.

O=C1NCCN1C(=O)N(c1ccccc1)c1ccccc1	Bead autofluor 22362
COCn1c(-c2ccc(OC)c(OC)c2)nc2ccccc21	none
CN(c1ccccc1)S(=O)(=O)c1cccc(NC(=O)Cn2cnc3ccccc3c2=O)c1	BoNT F protease inconclusive
Nc1[nH]c2cc(C(F)(F)F)ccc2c1C(=O)NC1CCCCC1	none (no result: BoNT-A LC inh2, Anthrax LF inh2, 3CLpro inhibitor, BoNT F protease, Bead autofluor)
O=C(O)CSc1nnc(-c2ccc3c(c2)OCO3)o1	Bead autofluor 16221
C=CCOc1ccc(C2C(C(=O)c3ccco3)=C(O)C(=O)N2c2nnc(C)s2)cc1 (centres undefined)	none
COc1ccc(C2C(=O)N(C3CCCCC3)CC(=O)N2Cc2ccco2)cc1 (centres undefined)	BoNT-A LC inh2 inconclusive, Bead autofluor 20572
COc1ccc(-c2nnn(CC(=O)N(Cc3ccccc3Cl)C(C(=O)NCC3CCCO3)c3ccco3)n2)cc1 (centres undefined)	Bead autofluor 20046
O=C(NCCc1ccccc1)OCc1cn(Cc2cc(F)ccc2F)nn1	none (no result: BoNT-A LC inh2, Anthrax LF inh2, 3CLpro inhibitor, BoNT F protease, Bead autofluor)
O=C(CSc1ncccn1)n1c2c(c3ccccc31)CCCC2	Bead autofluor 18875
CC(NS(C)(=O)=O)C(c1cccs1)N1CCN(C)CC1 (centres undefined)	Bead autofluor 16401
COc1ccc(C2CC(=O)C(c3cccc(C)c3)=CN2Cc2ccccc2)cc1 (centres undefined)	none (no result: BoNT-A LC inh2, Anthrax LF inh2, 3CLpro inhibitor, BoNT F protease, Bead autofluor)
CCOP(=O)(OCC)c1nc(-c2cccc3ccccc23)oc1NCc1ccccc1	Bead autofluor 17554
Cc1c[nH]c2cccc(-c3ccc(OCc4ccccc4)cc3)c12	none (no result: BoNT-A LC inh2, Anthrax LF inh2, 3CLpro inhibitor, BoNT F protease, Bead autofluor)
CCCCOc1cccc(-c2cc(C(=O)NNC(=S)NCC)c3ccccc3n2)c1	Bead autofluor 19871
CC(C)(C)OC(=O)NCCCCCc1nnc(SCC(=O)Nc2cccc(Cl)c2)o1	Bead autofluor 16480
CCn1nc(NC(=O)C(C)(C)C)c2cc3cccc(C)c3nc21	none
O=C1CSC(c2cn(-c3ccccc3)nc2-c2cc3ccccc3oc2=O)N1Cc1ccco1 (centres undefined)	BoNT-A LC inh2 inconclusive, Bead autofluor 23471
O=C(NCCc1ccncc1)c1ccccc1F	Bead autofluor 21712
CC(C)Oc1ccc(NC(N)=O)cc1	none
Cc1occc1C(=O)NCCc1ccc(Cl)cc1	Bead autofluor 20471
CC(C)NC(=O)c1noc2cc([N+](=O)[O-])ccc12	none
CCC(C)NC(=O)c1ccc(COc2ccccc2Cl)cc1 (centres undefined)	Bead autofluor 21804
Cc1cc(Br)ccc1NC(=O)CNC(=O)CSc1n[nH]c(N)n1	BoNT F protease 40
NC1=NC2(CS1)CSC(N)=N2	none (no result: BoNT-A LC inh2, Anthrax LF inh2, 3CLpro inhibitor, BoNT F protease, Bead autofluor)
Nc1nc(NC(=O)c2ccc(F)cc2)ns1	none (no result: 3CLpro inhibitor)
O=C(CC1NCCNC1=O)Nc1ccc2c(c1)OCO2 (centres undefined)	Bead autofluor 22917
N#Cc1c(N)nc2c(c1-c1ccncc1)CCCCCC2	Bead autofluor 23466
CCn1c(-c2cccnc2Cl)nc2ccccc21	Bead autofluor 23168
CN1CCC(N(C)C(=O)c2ccc(Cl)c(S(=O)(=O)N3CCCCC3)c2)CC1	none (no result: 3CLpro inhibitor)
CCOc1ccc(CN(C)C(=O)CNC(=O)C2CCCCC2)cc1OC	none
CN(C)CCCNc1nc2cc(-c3ccn[nH]3)sc2c(=O)n1C	none (no result: 3CLpro inhibitor)
COc1ccccc1CNC(=O)c1ccccc1N(C)S(C)(=O)=O	Bead autofluor 19853
NC(=O)CSc1nnc(-c2ccc3c(c2)OCO3)o1	none
C=CCn1c(SCC(=O)Nc2ccc(F)cc2F)nnc1-c1cnccn1	none
CC[n+]1c(/C=C/c2ccc(N(C)C)cc2)ccc2ccccc21	none
CCOC(=O)c1ccc(NC(=O)Nc2ccc3c4c(cccc24)C(=O)N3CC)cc1	Bead autofluor 21257
COc1ccc(NC(=O)c2cc(S(=O)(=O)N3CCCCC3)ccc2N2CCCCC2)cn1	Bead autofluor 23676
Cc1cc(/C(=N/O)C(C)(C)NO)ccc1Cl	Bead autofluor 22038
CCCc1cc(=O)n2[nH]c(-c3ccco3)nc2n1	Bead autofluor 23273
O=[N+]([O-])c1ccc(Cl)c(C[n+]2cccc3ccccc32)c1	BoNT F protease 49
CCOC(=O)C1CCN(C(=O)c2cccc(NC(=O)C(CC)CC)c2)CC1	none
COC(=O)[C@]1(C)N[C@H](CN(C)C(=O)Nc2ccc(C(F)(F)F)cc2)[C@@H]2C(=O)N(C)C(=O)[C@@H]21	none (no result: 3CLpro inhibitor)
COc1cc(OC)cc(C(=O)N2CCN(Cc3cccc(F)c3)CC2)c1	BoNT-A LC inh2 inconclusive, BoNT F protease inconclusive, Bead autofluor inconclusive
NS(=O)(=O)c1ccc(NNC(=O)c2ccc(Br)o2)c([N+](=O)[O-])c1	none (no result: 3CLpro inhibitor)
CC(=O)Nc1cccc(C(=O)/C=C/c2ccco2)c1	BoNT-A LC inh2 inconclusive, Bead autofluor 22380
O=C(N/C(=C\c1ccccc1)C(=O)N1CCOCC1)c1ccccc1Cl	Bead autofluor 42511
COc1ccc(N(CC(=O)N/N=C/c2ccc(-c3ccc([N+](=O)[O-])cc3)o2)S(=O)(=O)c2ccc(C)cc2)cc1Cl	BoNT-A LC inh2 56, Anthrax LF inh2 44, BoNT F protease 42
CCC(CO)NCc1ccc(Br)cc1 (centres undefined)	none
Cc1nc(N2CCOCC2)[nH]c(=O)c1CCC(C)C	Bead autofluor 16493
CSc1ccccc1NC(=O)Nc1ccc(F)c(Cl)c1	Bead autofluor 24571
CC(=O)Nc1ccc(-c2cn3c(n2)SCC3)cc1	none
Cc1ccccc1NC(=O)c1cc(S(=O)(=O)N2CCCCC2)ccc1N1CCOCC1	none (no result: 3CLpro inhibitor)
CC1CCC(NC(=O)C2c3ccccc3C(=O)N2CCCN2CCOCC2)CC1 (centres undefined)	BoNT-A LC inh2 inconclusive, Bead autofluor 24072
Cc1ccccc1N1C(=O)C2ON(c3ccccc3)C(c3cccnc3)C2C1=O (centres undefined)	none
COc1cccc(C2=NOC(C(=O)Nc3ccc(OC)c(OC)c3)C2)c1 (centres undefined)	none
CSCC[C@H](NC(=O)C1CCN(S(=O)(=O)c2ccc(C)cc2C)CC1)c1nc2ccccc2[nH]1	none (no result: 3CLpro inhibitor)
CCn1c(SCC(=O)N/N=C/c2ccc(C)o2)nnc1-c1ccccc1	BoNT-A LC inh2 inconclusive, Bead autofluor 22380
Cc1ccc(NC(=O)CCC(=O)OCC(=O)c2ccc(Oc3ccc([N+](=O)[O-])cc3)cc2)c(C)c1	Bead autofluor 17075
CCOC(=O)c1cnc(-n2nc(C)cc2C)nc1Nc1ccc(C)cc1	BoNT-A LC inh2 inconclusive, Bead autofluor inconclusive
CC(=NCC1CCCO1)c1c(O)n(C)c(=O)n(C)c1=O (centres undefined)	Bead autofluor 20914
CCC(=O)Nc1ccc(C(=O)CN2CCC(C)CC2)cc1	none (no result: BoNT-A LC inh2, Anthrax LF inh2, BoNT F protease, Bead autofluor, CCHFV vOTU inh)
